Compounds with a hit are over-represented: about 7.5% of the library has one in this group of screens.
Luc counter = blocks Kinase-Glo luciferase, a counter-screen artifact | AID 1379 | Potency, µM (doses to about 38.3 µM), usual class: inhibitors | Kinase-Glo luciferase, ATP luminescence, 8 min | actives 0.28% (n = 200,000); further: nearly all actives have a fitted effect of over 60% in size
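Kinase-Glo luciferase light output from ATP and luciferin was measured with 10 uM ATP, within the enzyme's linear range. Buffer: 50 mM imidazole pH 7.2, 50 mM KCl, 7 mM MgCl2, 0.01% Tween 20, 0.05% BSA; luminescence read after 8 min at ambient temperature.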
FLuc counter = counter-screen for miR-21 project: firefly luciferase inhibitors or activators | actives 6.9% (n = 360,000) | purified FLuc, Km substrates, luminescence inhibition | AID 588342 | P08659 | Potency, µM (top dose mostly 57.5 µM), hits mostly inhibitors; further: nearly all actives have a fitted effect of over 55% in size
Target sequence (P08659 whole entry, looked up): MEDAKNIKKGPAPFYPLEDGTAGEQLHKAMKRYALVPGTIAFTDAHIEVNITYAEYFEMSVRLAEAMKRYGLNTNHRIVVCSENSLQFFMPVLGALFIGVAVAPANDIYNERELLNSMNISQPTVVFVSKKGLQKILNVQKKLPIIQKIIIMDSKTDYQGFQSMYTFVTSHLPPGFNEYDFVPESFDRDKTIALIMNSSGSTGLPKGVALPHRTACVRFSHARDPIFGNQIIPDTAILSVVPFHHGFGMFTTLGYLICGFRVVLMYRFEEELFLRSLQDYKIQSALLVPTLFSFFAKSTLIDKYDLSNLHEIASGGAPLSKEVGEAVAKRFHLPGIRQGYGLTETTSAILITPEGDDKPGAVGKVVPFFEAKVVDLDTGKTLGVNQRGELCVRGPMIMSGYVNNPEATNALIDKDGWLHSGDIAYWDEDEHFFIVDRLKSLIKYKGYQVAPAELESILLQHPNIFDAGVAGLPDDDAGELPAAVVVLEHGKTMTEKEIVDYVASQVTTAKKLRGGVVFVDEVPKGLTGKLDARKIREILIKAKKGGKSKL
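Biochemical qHTS of compounds, final roughly 60 µM downward over six points, against 10 nM purified firefly luciferase using Km concentrations of substrates (10 uM D-luciferin, 10 uM ATP) in Tris acetate pH 7.5 buffer; luminescence output.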
SMN2 splice up = SMN2 splice variant enhancement; HEK293 SMN2-luciferase splicing reporter, luminescence, 30-36 h; Potency, µM (titrated, usually from 46.1 µM), hits mostly activators; actives 2.8% (n = 210,000); further: nearly all actives have a fitted effect of over 55% in size
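HEK293 cells carry an SMN2 minigene-luciferase reporter in which exon 7 inclusion puts luciferase in frame. Cells were seeded at 2000 cells/well, attached for 10-12 hours, then exposed to compounds for 30-36 hours at 37C before ONE-Glo luminescence.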
Rab9 promoter act = activators of Rab9 promoter | Huh7 Rab9 promoter-luciferase reporter, luminescence, 24 h | Potency, µM (titrated, usually from 9.22 µM), most hits filed as activators | actives 2.8% (n = 320,000); further: nearly all actives have a fitted effect of over 60% in size
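Luciferase signal after 10 min detection reagent at ambient indicates Rab9 promoter upregulation; stably transfected Huh7 cells were treated 24 h with compound in DMSO at 37 °C, 5% CO2.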
ELG1 genotox = induces genotoxicity in HEK293T cells with luciferase-tagged ELG1 | HEK293T ELG1-luciferase reporter, luminescence, 16 h | Potency, µM (titrated, usually from 46 µM), usual class: activators | actives 1.3% (n = 330,000) | AID 504466; further: nearly all actives have a fitted effect of over 60% in size
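DMSO vehicle served as control against compound-treated ELG1-luciferase HEK293T cells; exposure lasted 16 hr at 37 °C and 5% CO2, followed by ONE-Glo luminescence detection after 30 min.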
NPC1 prom act = activates the NPC1 promoter; Huh7 NPC1 promoter luciferase reporter, 24 h; Potency, µM (titrated, usually from 9.22 µM), actives largely listed as activators; actives 2.4% (n = 320,000); AID 485313; further: nearly all actives have a fitted effect of over 60% in size
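Compounds in DMSO were transferred onto Huh7 NPC1-luciferase reporter cells pre-incubated 2 h; after 24 h at 37 °C, Amplite reagent was dispensed and luminescence recorded 10 min later.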
Numbers stand for hits; . = inactive; ? = inconclusive; / = no result given. The call rests on the fitted dose curve; in most records, active means well fitted curve in the direction sought with a large enough effect; inconclusive means small, poorly fitted or top-dose-only effect, or another doubt; inactive means no such curve, though single readings can be large; an effect the other way counts as inactive or inconclusive.

SMILES	Luc counter	FLuc counter	SMN2 splice up	Rab9 promoter act	ELG1 genotox	NPC1 prom act
CC1=NN(C(N)=S)C(=O)C1N=Nc1cccc(Cl)c1C (stereo not drawn)	/	10.7µM	/	3.55µM	.	?
N#C/C(=N\Nc1ccc(Cl)cc1)C(=N)N1CCCCC1	.	1.69µM	?	/	.	0.398µM
COc1cccc(C(=O)OCC(=O)c2ccc(Br)s2)c1OC	/	8.5µM	/	.	.	.
O=C(NNC(=S)Nc1ccc(Br)cc1)c1cccnc1	/	?	/	.	.	.
Cc1nc(SCc2cccc(C(=O)O)c2)nc2c1CCCC2	.	8.5µM	4.5µM	.	.	.
OCC1(CCc2ccccc2)CCN(Cc2cccn2-c2cccnc2)CC1	.	.	.	.	.	.
COc1ccc(/C=N\NC(=O)c2cccc(Br)c2)c(OC)c1	.	.	/	.	.	.
COc1ccccc1C(=O)Nc1ccc2c(C)cc(=O)oc2c1	/	?	/	1.6µM	?	2µM
OC(CNc1ncnc2sccc12)c1ccccc1 (stereo not drawn)	/	16.9µM	/	.	.	?
COc1cc(SC)ccc1C(=O)Nc1ccc(OCC(=O)N2CCOCC2)cc1	/	0.477µM	/	1.78µM	?	2.82µM
COc1cccc(OCCSc2nc(N)cc(N)n2)c1	.	24µM	.	?	?	?
COC(=O)c1ccc(C(NC(=O)OCc2ccccc2)/C(=C/[C@@H](C)C(=O)NCc2ccccc2)c2cccnc2)cc1 (stereo partly drawn)	.	/	.	/	/	/
CCC(C)NC(=O)CSc1nnc(-c2ccc(Cl)cc2)n1N (stereo not drawn)	.	.	.	.	.	.
O=C(NCc1ccccc1)c1ccc(NC(=O)c2nsc3ccccc23)cc1	/	6.01µM	/	/	/	/
Cc1cc(C)cc(NC(=O)CCc2nc3sc4c(c3c(=O)[nH]2)CCCC4)c1	/	.	/	.	0.731µM	.
N/C(=N\OC(=O)c1ccco1)c1cccnc1	.	?	.	.	?	.
c1ccc(COc2ccc(CN3CCN(c4ccccn4)CC3)cc2)cc1	.	6.75µM	.	2.24µM	20.6µM	?
[C-]#[N+]c1cc(-c2ccncc2)c(C)[nH]c1=O	/	/	.	/	/	/
Cc1cccc(OCCSc2nnc(-c3cccs3)o2)c1	/	.	/	/	/	/
CNS(=O)(=O)c1cccc(C(=O)OCC(=O)c2cc(C)n(-c3ccc4c(c3)OCO4)c2C)c1	.	?	.	.	.	.
COc1ccc(C(=O)N2CCN(C(=O)COc3ccc(C)cc3)CC2)cc1OC	/	15µM	.	/	/	/
COc1cc(NC(=O)COC(=O)c2ccc3ccccc3n2)cc(OC)c1	/	.	/	.	.	.
O=C(Nc1ccccc1)Nc1nnc(-c2cccs2)s1	.	.	?	?	.	?
O=C(Nc1cccc2nsnc12)c1ccc2c(c1)OCO2	.	16.9µM	.	?	.	?
COc1ccc(-c2nnc(SC(C)C(=O)Nc3ccc4c(c3)OCCO4)o2)cc1 (stereo not drawn)	.	?	18µM	?	5.8µM	.
SMILES	Luc counter	FLuc counter	SMN2 splice up	Rab9 promoter act	ELG1 genotox	NPC1 prom act
Cc1ccc(-n2cnc3cc(NCc4cccs4)ccc32)cc1	.	11µM	.	?	9.2µM	?
CCSc1ncc(Cl)c(C(=O)Nc2nc3ccc(S(C)(=O)=O)cc3s2)n1	/	?	.	/	/	/
CCCOc1ccc(CNC(=O)c2[nH]c3cc(OC)ccc3c2Sc2ccccc2)cc1	/	.	/	/	/	/
Cc1cc([N+](=O)[O-])ccc1NC(=O)c1csc(C)c1C	/	3.8µM	/	2µM	4.1µM	1.4µM
CCOc1ccc(OCc2ccc(C(=O)NN=Cc3ccc[nH]3)cc2)cc1	/	/	/	/	.	/
CC(C)c1ccc(NC(=O)c2snc3ccc(Cl)cc23)cc1	.	7.57µM	14.1µM	2.24µM	?	2.51µM
CCOc1ccc(CCNC(=O)CCCc2cc(-c3ccc(OCC)cc3)on2)cc1	/	.	.	/	/	/
CC(C)c1ccc(NC(=O)c2cc(Br)ccc2Br)cc1	.	?	.	.	.	.
O=C(NNC(=S)Nc1ccccc1)Nc1ccccc1	.	?	5.6µM	.	.	.
CCOC(=O)c1cnc2c(Cl)cc(Cl)cc2c1Nc1cc(C(=O)O)ccc1C	/	12µM	.	/	/	/
CC(C)c1ccc2oc(-c3cc(NC(=O)c4cccnc4)ccc3Cl)nc2c1	/	10.7µM	.	/	/	/
CN(C(=O)CSc1nc2ccccc2o1)C1CCCCC1	/	7.57µM	/	2.82µM	?	2.24µM
O=c1oc(Nc2ccc(F)cc2)nc2ccccc12	.	13µM	.	2.5µM	?	2.2µM
COc1ccc(C(=O)Nc2ccc3ccccc3n2)cc1OC	/	13µM	/	2.8µM	?	2.8µM
COc1ccccc1/C=C/C(=O)OCC(=O)Nc1ccc2c(c1)OCCO2	/	/	/	.	.	.
N#C/C(=C(/O)CN1CCCC1)c1nc(-c2ccccc2)cs1	/	19µM	/	3.16µM	?	3.98µM
O=C(Cc1ccc2cccnc2c1)c1ccc(O)cc1O	.	21µM	.	?	?	.
CN1CCc2c(sc(/N=C/c3cc(Cl)ccc3O)c2C#N)C1	/	2.4µM	/	?	16µM	.
O=C(O)c1ccc(Nc2nc(-c3cccnc3)cs2)cc1O	/	12µM	/	.	.	.
CCCn1c(=O)c(C(=O)N/N=C/c2ccccc2F)c(O)c2ccccc21	.	.	13µM	2.2µM	?	?
Cc1cccc(N(C(=O)c2ccco2)C(C(=O)NC2CCCC2)c2ccco2)c1C (stereo not drawn)	/	.	/	.	.	.
Nc1ccc(Nc2nc(-c3cccs3)cs2)cc1	.	.	/	.	.	.
O=C(O)c1ccc2c(c1)C(=O)N(CCc1c[nH]c3ccccc13)C2=O	/	17µM	/	3.2µM	?	2.5µM
COc1ccc(-n2c(=O)c3c(c4cc(OC)ccc4n3C)n(Cc3c(F)cccc3Cl)c2=O)cc1	/	.	/	/	/	/
CSc1ccc(S(=O)(=O)N2CCC(C(=O)NCC3CCCO3)CC2)cc1 (stereo not drawn)	/	.	/	.	.	.
SMILES	Luc counter	FLuc counter	SMN2 splice up	Rab9 promoter act	ELG1 genotox	NPC1 prom act
O=C(Nc1cccc(-c2nc3ccccc3[nH]2)c1)c1ccccn1	/	13µM	/	.	.	.
Cc1ccc(NC(=O)C2CCCN(C(=O)c3ccc(Cl)cc3)C2)cc1C (stereo not drawn)	.	27µM	.	?	.	.
O=C(Nc1nnc(C2CC2)s1)c1ccc(Cl)nc1	/	12µM	/	?	?	?
NNC(=O)c1csc(COc2cc(Cl)cc(Cl)c2)n1	/	.	/	.	.	.
CCOc1ccc(/C=N/Nc2ccccn2)cc1	10µM	1.2µM	1.6µM	0.5µM	2.3µM	1.3µM
O=C(Nc1nccc(-c2cccs2)n1)c1cccs1	.	19µM	?	?	?	2.8µM
COc1ccccc1N1C(=O)S/C(=C\c2ccc(C)s2)C1=O	/	.	/	3.5µM	?	?
